SENP8 block-1 – blocks the human protease SENP8; hit rate 1.2% among 330,000; inhibition, % at 10 µM; AID 2540; purified SENP8, Z-RLRGG-aminoluciferin cleavage, luminescence; in the data active means inhibition above about 50%
SENP8 block-2 – blocks human SENP8 cleavage of Nedd8 substrate; Q96LD8; recombinant SENP8, Nedd8 substrate fluorescence; inhibition, % at 20 µM; hit rate 0.64% among 360,000; in the data active means inhibition mostly above about 40%, no sharp cut-off; inactive means mostly below about 27%
C8 TRAIL sens – caspase-8 TRAIL sensitization. hit rate 1% among 360,000. NB7+C8 cells + TRAIL, ATPlite viability luminescence. inhibition (viability loss, TRAIL sensitization), % at 10 µM;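 active means compounds causing at least 50% loss of cell viability in the single-dose screen, relative to plate controls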
SENP6 block – blocks the human protease SENP6 | Q9GZR1 | Recombinant SENP6 catalytic domain, aminoluciferin luminescence | hit rate 1.8% among 330,000 | inhibition, % at 10 µM | AID 2599;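 active means inhibition above about 50% at the single tested dose, limit read from the data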;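 further: plate controls were DMSO wells with enzyme for no effect and DMSO wells lacking enzyme for full effect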
Target sequence (Q9GZR1 628-1112 limits assumed): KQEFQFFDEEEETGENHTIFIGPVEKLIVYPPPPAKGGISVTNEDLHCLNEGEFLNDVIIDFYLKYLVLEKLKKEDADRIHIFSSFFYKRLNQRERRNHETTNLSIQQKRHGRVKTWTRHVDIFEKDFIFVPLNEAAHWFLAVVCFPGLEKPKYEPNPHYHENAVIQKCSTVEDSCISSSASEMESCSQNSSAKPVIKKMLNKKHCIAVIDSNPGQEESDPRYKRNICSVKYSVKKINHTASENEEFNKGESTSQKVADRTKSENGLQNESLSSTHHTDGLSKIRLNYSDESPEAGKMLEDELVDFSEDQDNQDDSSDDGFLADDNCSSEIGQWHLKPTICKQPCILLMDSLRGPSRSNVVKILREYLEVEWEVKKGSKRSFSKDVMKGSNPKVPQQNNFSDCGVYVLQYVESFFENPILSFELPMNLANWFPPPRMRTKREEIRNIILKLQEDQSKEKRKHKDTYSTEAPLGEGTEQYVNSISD
PPC-1+TRAIL kill – PPC-1 cancer cell killing with TRAIL present. AID 1443. cell killing (% activity), % at 4 µM or 5 µM. PPC-1 cells + TRAIL, ATPLite viability luminescence. hit rate 0.41% among 220,000;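 active means cell killing above 50% in the first pass at 4 µM, then a duplicate retest at 5 µM averaging 50% or more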;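 further: plate controls were cells with TRAIL plus DMSO for no effect and medium-only wells lacking cells for full effect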
SENP7 block – SENP7 protease inhibition. recombinant SENP7, Z-RLRGG-aminoluciferin luminescence, 40 min. inhibition, % at 5 µM. hit rate 1.5% among 330,000;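 active means inhibition above about 50% at the single test dose, limit read from the data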;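 further: plate controls were DMSO with enzyme for no effect and no enzyme buffer wells for full effect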
SENP8 conf – confirmation of human SENP8 protease inhibitors | Recombinant SENP8, Z-RLRGG-aminoluciferin luminescence, 60 min | inhibition, % at 12.5 µM | AID 488912 | hit rate 40% among 6,200 | shares compounds with SENP7 block;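 active means mean inhibition across replicates above about 50%, limit read from the data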
SENP6 conf – human SENP6 inhibition, confirmed; recombinant SENP6, Z-RLRGG-aminoluciferin luminescence; shares compounds with SENP7 block; inhibition, % at 12.5 µM; hit rate 58% among 6,200
SENP7 conf – confirmation of human SENP7 protease inhibitors. inhibition, % at 12.5 µM. recombinant SENP7, Z-RLRGG-aminoluciferin luminescence, 40 min. AID 488917. hit rate 69% among 6,200. shares compounds with SENP7 block
Casp3 SENP sel – caspase-3 inhibition (SENP selectivity assay); shares compounds with SENP7 block; inhibition, % at 12.5 µM; purified caspase-3, Z-DEVD-aminoluciferin luminescence, 60 min; hit rate 60% among 6,200;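 active means mean inhibition above about 50%, limit read from the data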;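 further: plate controls were enzyme with DMSO for no effect and wells without caspase-3 for full effect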
Luc interf – luminescence interference (SENP counter-screen). Pre-incubated SENP8/Z-RLRGG-aminoluciferin, luciferase luminescence interference. hit rate 39% among 6,200. inhibition, % at 12.5 µM. shares compounds with SENP7 block. AID 488919;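 active means mean inhibition above about 50% when retested at one dose, limit read from the data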;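 further: plate controls were DMSO wells with completed reaction for no effect and substrate without enzyme for full effect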
Starred values were filed as active, the others as inactive; i = inactive; x = no result shown. The list is not random: actives were taken first. Their share in the collection is about 3%.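 How the source made its calls, unless noted: active means mean inhibition above about 50% in the one-dose retest (limit read from the data); inactive means the rest.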

SMILES	SENP8 block-1	SENP8 block-2	C8 TRAIL sens	SENP6 block	PPC-1+TRAIL kill	SENP7 block	SENP8 conf	SENP6 conf	SENP7 conf	Casp3 SENP sel	Luc interf
O=C(/C=C/c1ccccc1O)c1ccc(Cl)cc1	40	11	-3	67*	14	-4	48	55*	8	12	56*
O=c1c2ccccc2cnn1-c1ccc(Br)cc1	35	-55	20	58*	32	66*	37	43	67*	67*	44
CC1(C(=O)NS(=O)(=O)c2cccc(F)c2)CCN1C(=O)CC1CCCCC1 (stereo not given)	x	10	-8	x	x	x	x	x	x	x	x
Cc1ccc(NC(=O)C(C)N2C(=O)c3ccccc3C2=O)cc1S(=O)(=O)N1CCOCC1 (stereo not given)	x	20	-2	x	9	x	x	x	x	x	x
O=C(N/N=C\c1ccc2c(c1)OCO2)c1ccco1	64*	-41	48	69*	16	72*	68*	67*	91*	90*	68*
Cc1cccc(-c2cnn(-c3ccccc3)c2N)c1	44	7	21	50*	x	66*	42	42	81*	64*	64*
CN(C)c1ccc(-c2csc(C(C)(O)c3ccc(F)c(F)c3)n2)cc1 (stereo not given)	x	-16	7	x	x	x	x	x	x	x	x
Cc1oc(-c2ccc(Cl)cc2)cc1C(=O)O	97*	4	16	96*	7	94*	99*	100*	102*	92*	91*
COCCN(CC(=O)Nc1ccccc1C(F)(F)F)C(=O)c1ccc(-n2cccn2)cc1	2	-5	7	-5	x	5	x	x	x	x	x
COc1ccc(CCCC(=O)NCc2ccccc2)cc1C	1	15	-1	-7	25	0	x	x	x	x	x
CCS(=O)(=O)c1ccc2oc(Nc3cc(Cl)ccc3OC)nc2c1	-24	5	-3	-10	x	26	x	x	x	x	x
Cc1ccc(C=C2C(=O)c3ccccc3C2=O)o1	79*	22	1	97*	20	95*	96*	97*	101*	96*	75*
Cc1nc(NC(=O)c2ccccc2O)sc1C	34	-170	30	49	x	54*	-21	39	38	7	-4
O=C(CSc1nncs1)Nc1nnc(-c2ccccc2)o1	-1	13	-1	13	x	-6	x	x	x	x	x
Fc1ccc2c(Cl)c(-c3nnc(-c4cccs4)o3)sc2c1	-10	-332	34	6	36	69*	2	8	25	14	3
COc1ccc(OCC(=O)OCC(=O)c2ccc(OC)c(F)c2)cc1	2	6	-9	-14	x	5	x	x	x	x	x
COc1ccc(-c2cc3ccc(O)cc3oc2=O)cc1	83*	-397	28	88*	x	58*	73*	77*	93*	76*	62*
O=C(Nc1ccc(Cl)c(Cl)c1)C1=Cc2ccccc2OC1	-11	-66	-3	3	-14	-14	x	x	x	x	x
COc1cc(OC)cc(C(=O)N[C@H](C(=O)Nc2cc(F)ccc2C)C(C)C)c1	-2	8	-6	-14	x	0	x	x	x	x	x
CCOC(=O)C1=C(COC(=O)Cc2ccc(Br)cc2)NC(=O)NC1C (stereo not given)	-4	9	1	-10	x	0	x	x	x	x	x
O=c1/c(=C\c2ccc3c(c2)OCO3)sc2n1CCCN=2	55*	-45	27	78*	20	69*	1	28	61*	46	46
Cc1nc2ccccc2c2nc3ccccc3n12	0	-273	15	1	5	10	x	x	x	x	x
CCOc1ccc(/C=C/[N+](=O)[O-])c2ccccc12	44	18	43	67*	-7	27	14	7	13	8	4
Cc1[nH]n(-c2ccccc2)c(=O)c1N=Nc1cccc(C(=O)O)c1	-9	49*	22	56*	x	0	30	22	59*	5	28
Cc1[nH]n(C2=NCCS2)c(=O)c1N=Nc1cccc(C(F)(F)F)c1	19	30	38	74*	25	31	35	30	26	48	4
SMILES	SENP8 block-1	SENP8 block-2	C8 TRAIL sens	SENP6 block	PPC-1+TRAIL kill	SENP7 block	SENP8 conf	SENP6 conf	SENP7 conf	Casp3 SENP sel	Luc interf
COC(=O)c1ccc(NC(=O)c2cc3sccc3n2C)cc1	x	-187	2	x	9	x	x	x	x	x	x
O=C(N/N=C/C(Br)=C\c1ccccc1)c1cccs1	52*	9	-3	63*	11	30	18	49	77*	30	7
COc1ccc(C2/C(=C(/O)c3ccc(Br)cc3)C(=O)C(=O)N2C)cc1OC (stereo not given)	-5	12	1	6	x	58*	4	5	0	0	1
CCN(C(=O)c1ccco1)C1C2CC3CC(C2)CC1C3 (stereo not given)	-7	18	7	8	x	9	x	x	x	x	x
O=C(CCCN1C(=O)/C(=C\c2ccccc2)SC1=S)Nc1ccc(C(=O)O)cc1	66*	10	10	82*	x	23	10	6	12	5	13
Clc1ccc(OCc2nc(-c3ccc(Br)o3)no2)cc1	0	19	2	-4	-5	-5	x	x	x	x	x
O=C(NCCC1=CCCCC1)Nc1ccc2nsnc2c1	0	-456	37	23	x	9	x	x	x	x	x
O=C(CSc1ccccc1F)NC(=O)NC1CCCC1	x	4	-3	x	x	x	x	x	x	x	x
Cc1cnc(NC(=O)c2cccs2)s1	50	-9	46	69*	x	57*	62*	60*	86*	84*	34
C[C@H](CO)N1C[C@H](C)[C@@H](CN(C)Cc2ccc(C(=O)O)cc2)Oc2ncc(-c3ccc(C(=O)N(C)C)cc3)cc2C1=O	x	-8	1	x	x	x	x	x	x	x	x
Cc1ccc(NC(=O)c2cc3ccccc3oc2=O)cc1S(=O)(=O)N(C)C	25	9	56*	36	28	73*	22	25	17	39	7
Cc1ccc(S(=O)(=O)N2CCC[C@H]2C(=O)OCc2cc(=O)oc3cc(C)ccc23)cc1	2	-25	11	-6	x	5	x	x	x	x	x
Oc1ccc(C=Nc2cccc3ncccc23)c(O)c1	44	23	10	91*	12	46	12	17	1	4	2

Screens: PubChem BioAssay, Sanford-Burnham Center for Chemical Genomics
